# Assay outcomes from PubChem BioAssay.
# BRCA1 expr act: qHTS Assay to Identify Small Molecule Activators of BRCA1 Expression; AID 624202, 2012; Potency, µM (series often up to 46.1 µM), for the others: top-dose activation, usual class: activators; MCF7-BRCA1-FFLuc reporter, luminescence, 48 h; response scale: scaled: vehicle 0%, 10 µM genistein 100%; 1.1% of 380,000 active; also: potency is read from the fitted curve at half-maximal effect; nearly all actives have a fitted effect of over 80% in size
#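 Compounds are tested at multiple concentrations on MCF7 BRCA1-luciferase reporter cells seeded at 2000 per well; after 48 h, a single luminescence end-point is taken and curves fitted to the normalized data.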
# pAkt inh: HTS Assay for Inhibitors of Akt Phophorylation: Primary Screen; Neuro2A IGF-stimulated pAkt S473 HTRF, 20 min; stronger effect = lower value; activity change, % for hits at 50 µM; 0.32% of 360,000 active; AID 651550, 2012; in the data active = activity change below about -80%; inconclusive = mostly about -51% to -80%; also: % is scaled to controls: 0 for no effect and ±100 for the full control effect
#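 Single-point screen (50 µM final compound) in Neuro2A cells stimulated 20 min with 6 nM IGF at 37 deg C. After lysis, Ser473-phosphorylated Akt read by HTRF (ex 330 nm, em 615/665 nm) as the 665/615 ratio.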
# CCT chaperon mod: High-Throughput Screening for Modulators of Cytosolic Chaperonin Activity | purified chaperonin ATPase assay, HTRF ADP detection, 30 min | 0.3% of 360,000 active | activity change, % (concentration not given with the values), hits read low; in the data active = activity change below about -30%; also: % is scaled to controls: 0 for no effect and ±100 for the full control effect
#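 Enzyme 40 or 20 nM (batch-dependent) in Tris pH 7.4/KCl/MgCl2/DTT; cpd 76 uM single point; ATP 10 uM; 30 min 37 °C; Transcreener ADP HTRF detection, 30 min RT; ratio 665/615.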
# Mm-Cpn inhibitor: Inhibitors of TCP-1 ring complex (TRiC) of Methanococcus maripaludis (MmCpn): qHTS. purified Mm-Cpn ATPase, ADP Transcreener TR-FRET. Potency, µM (highest dose often 76.9 µM), without a hit: at the top dose activity, negative = inhibition, usual class: inhibitors. 0.031% of 330,000 active; also: potency is read from the fitted curve at half-maximal effect; % is scaled to controls: 0 for no effect and ±100 for the full control effect; nearly all actives have a fitted effect of over 80% in size
#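 Inhibition of chaperonin ATP hydrolysis is measured as reduced ADP production, detected by competitive TR-FRET in which signal falls with ADP. Final enzyme 25 nM and ATP 10 uM, reacted 30 min at 37°C.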
# AT treatment: qHTS Assay for Identifying a Potential Treatment of Ataxia-Telangiectasia; F2112 A-T fibroblasts, KAP-1 phosphorylation AlphaLISA; neocarzinostatin DNA damage 30 min before lysis; Potency, µM (doses to about 57.5 µM), for inactives: at the highest dose activation, hits mostly activators; 0.19% of 320,000 active; AID 485349, 2010; also: potency is read from the fitted curve at half-maximal effect; % of control where 0% means no effect; nearly all actives have a fitted effect of over 45% in size
#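 ATM-like activity read as KAP-1 phosphorylation via AlphaLISA donor/acceptor antibody pairs after lysis and 6 hr at 25C. Cells were ATM-null patient fibroblasts (F2112, hTERT), dosed 60 min, then exposed to the DSB inducer NCS for 30 min.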
# * hit, by the source's call; i = inactive; ? = inconclusive; . = not tested or not shown; [ ] = dose if it differs, or a comment. This is a sample that favours compounds with a hit; in the whole collection about 1.8% have one here. Unless noted, calls follow the shape of the dose curve; as a rule, active = well fitted curve in the direction sought with a large enough effect; inconclusive = small, poorly fitted or top-dose-only effect, or another doubt; inactive = no such curve, though single readings can be large; an effect the other way counts as inactive or inconclusive.
SMILES,BRCA1 expr act,pAkt inh,CCT chaperon mod,Mm-Cpn inhibitor,AT treatment
c1ccc(CSc2ccc(-c3cccs3)nn2)nc1,7.94µM*,i,-1.1,-0.2%,5.2%
O=C1OCCN1C(=O)[C@H]1[C@H](c2ccc(F)cc2)C(c2cccc(Cl)c2)=NN1c1ccccc1,-15.6%,i,-0.1,-27.9%,30.1%
COc1ccccc1NC(=S)N/N=C/c1ccc(O)cc1,3.16µM*,i,3.1,1.8%,5.1%
COc1cccc(CNC(=O)CSCc2cnn(-c3ccccc3)c2-n2cccc2)c1OC,-28.0%,-119.3%*,-4.4,-0.1%,.
O=C1c2ccccc2C(=O)N1CSc1nnc(Nc2ccccc2F)s1,38.2%,i,0.3,2.3%,-2.8%
COCCNc1oc(-c2ccc(Cl)cc2)nc1C#N,5.62µM*,i,-1.3,-1.3%,0.9%
CC(O)(c1ccccc1)c1nc(-c2cccc(C(=O)O)c2)cs1 (stereo not given),10µM*,.,1.0,.,.
O=C(NC1CCCCC1)c1cc2c(Cl)nc3ccccc3c2s1,36.4%,.,.,.,.
CCc1ccc(NC(=O)CSc2ccc(-c3ccccn3)nn2)cc1,-35.3%,i,-1.6,-2.2%,67.0%
NC(=O)c1cnn2c1NC(c1ccc(F)cc1)CC2C(F)(F)F (stereo not given),3.4%,-111.1%*,0.5,0.1%,5.4%
CCn1c(SCC(=O)NCCCN2CCCC2=O)nnc1-c1cccc(C)c1,-3.3%,i,0.1,-0.3%,0.8%
O=C(O)c1ccc(-c2nc(-c3ccccc3)cs2)cc1,?,i,-4.1,-3.5%,-1.7%
COc1cc(/C=N/N=C2/NC(=O)C(CC(=O)O)S2)ccc1OCc1ccc(Cl)cc1 (stereo not given),3.98µM*,i,-0.2,0.6%,1.8%
O=C(Nc1ccc(Cl)cn1)c1cc2c(s1)-c1ccccc1OC2,5.62µM*,i,-0.9,-8.0%,15.8µM*
N#Cc1nc(-c2ccc(Cl)cc2)oc1NCCc1ccccn1,3.55µM*,i,-2.7,0.0%,1.0%
COc1cc(S(=O)(=O)N2CCN(C)CC2)ccc1Cl,8.6%,i,-0.9,1.0%,-1.4%
COc1ccc2cc(C#N)c(SCC(=O)N3CCCC3)nc2c1,11.2µM*,i,-1.8,-2.1%,5.2%
COc1ccc(/C(N)=N/OC(=O)c2cccs2)cc1OC,8.91µM*,i,-3.1,-0.3%,-3.7%
Cc1ccc(/C(N)=N/OC(=O)c2cccs2)cc1,42.2%,i,-0.6,1.1%,7.8%
CCCN1CN(c2ccccc2)C(=S)N(c2ccccc2)C1,-0.5%,i,1.8,0.4%,1.12µM*
Cc1cc(Cl)ccc1Nc1ncccc1C(N)=O,4.47µM*,i,0.6,-0.4%,-29.4%
CC1(C)OC(=O)C2(Cc3c(F)cccc3N3CCCC32)C(=O)O1 (stereo not given),12.8%,.,.,.,.
CC(C)(C)c1ccc(/C=C(\c2nc3ccccc3[nH]2)S(=O)(=O)c2ccccc2)cc1,-91.9%,i,-4.0,.,.
COc1ccc2oc(-c3ccco3)cc(=O)c2c1,6.31µM*,i,0.1,-7.0%,-1.0%
O=C(COc1ccc(-c2nnco2)cc1)Nc1c(F)cccc1F,-0.2%,i,-2.0,1.4%,-0.9%
SMILES,BRCA1 expr act,pAkt inh,CCT chaperon mod,Mm-Cpn inhibitor,AT treatment
CNCc1nc(-c2ccc[nH]2)c2cc(Cl)ccc2n1,33.4%,.,.,.,.
O=C(NCCc1ccccc1)c1cccc2c(-c3ccc(F)c(F)c3)coc12,35.6%,i,0.8,.,.
CNC(=O)c1c[nH]c2ccc(S(=O)(=O)Nc3cccc(Cl)c3C)cc2c1=O,.,.,.,-0.8%,17.5%
NC(=O)c1cccnc1Nc1ccccc1F,?,i,-1.3,-1.7%,-12.6%
COc1cccc(N2CCN(c3cnc4ccccc4n3)CC2)c1,2µM*,i,1.7,1.8%,2.9%
c1ccc(CCNc2ncnc3ccccc23)cc1,2µM*,i,-1.3,0.8%,-1.3%
CC1=NN(c2ccccc2)C(=O)/C1=C\C=C\c1ccccc1,-11.1%,i,-0.3,-3.9%,22.0%
Cc1nc(-c2ccc(NC(=O)c3ccccc3)cc2)cs1,?,i,0.4,2.0%,-2.6%
